# Measurements taken from PMC7862700, “An all-to-all approach to the identification of sequence-specific readers for epigenetic DNA modifications on cytosine”.
# Key:
# Experiment in all cases: DAPPL (digital affinity profiling via proximity ligation, sequencing); 10 mM Tris-HCl pH 7.5, 50 mM NaCl, 1 mM DTT, 4% glycerol, room temperature, 30 min; GST-TFs on glutathione beads, 16-mer random dsDNA library, 0.1% formaldehyde crosslink after washing; high values mean tight binding
# Conditions in all cases: protein: recombinant; tags: N-terminal GST; dsDNA, one strand shown
# [1] = molecular target: ETV1 (Homo sapiens, UniProt P50549 1-477)
# Sequence of ETV1 (P50549 whole entry, the tested form may be a part): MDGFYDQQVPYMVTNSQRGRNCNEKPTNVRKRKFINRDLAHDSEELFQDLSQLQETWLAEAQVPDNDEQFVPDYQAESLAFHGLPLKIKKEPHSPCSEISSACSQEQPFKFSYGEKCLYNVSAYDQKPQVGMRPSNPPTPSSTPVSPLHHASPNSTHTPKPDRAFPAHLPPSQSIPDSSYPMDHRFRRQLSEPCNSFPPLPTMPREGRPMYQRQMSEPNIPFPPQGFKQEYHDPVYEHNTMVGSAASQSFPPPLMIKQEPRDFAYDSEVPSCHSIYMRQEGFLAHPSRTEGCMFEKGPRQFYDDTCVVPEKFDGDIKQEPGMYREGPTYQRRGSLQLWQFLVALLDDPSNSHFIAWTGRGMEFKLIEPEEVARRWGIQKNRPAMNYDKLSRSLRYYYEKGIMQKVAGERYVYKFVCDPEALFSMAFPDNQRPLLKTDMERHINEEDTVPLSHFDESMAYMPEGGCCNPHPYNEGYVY
# Outline: (§1)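 In yeast, human transcription factors were expressed with a GST fusion, then pulled down on glutathione beads and given DNA barcodes. Pooled with a tag-only sample, they were exposed to 200 nmole of a 16-mer random double-stranded DNA library (Tris/NaCl/DTT/glycerol buffer, room temperature, 30 min), washed, crosslinked with 0.1% formaldehyde, proximity-ligated using BsaI/T4 ligase for 1 h at 37 °C, PCR-amplified and read on an Illumina NextSeq500. Each hexamer's frequency of reads for a factor, divided by the matching frequency for the tag-only sample, gives the binding signal.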
# [2] = molecular target: T1, ERF (Homo sapiens, UniProt P50548 1-548)
# T1 sequence: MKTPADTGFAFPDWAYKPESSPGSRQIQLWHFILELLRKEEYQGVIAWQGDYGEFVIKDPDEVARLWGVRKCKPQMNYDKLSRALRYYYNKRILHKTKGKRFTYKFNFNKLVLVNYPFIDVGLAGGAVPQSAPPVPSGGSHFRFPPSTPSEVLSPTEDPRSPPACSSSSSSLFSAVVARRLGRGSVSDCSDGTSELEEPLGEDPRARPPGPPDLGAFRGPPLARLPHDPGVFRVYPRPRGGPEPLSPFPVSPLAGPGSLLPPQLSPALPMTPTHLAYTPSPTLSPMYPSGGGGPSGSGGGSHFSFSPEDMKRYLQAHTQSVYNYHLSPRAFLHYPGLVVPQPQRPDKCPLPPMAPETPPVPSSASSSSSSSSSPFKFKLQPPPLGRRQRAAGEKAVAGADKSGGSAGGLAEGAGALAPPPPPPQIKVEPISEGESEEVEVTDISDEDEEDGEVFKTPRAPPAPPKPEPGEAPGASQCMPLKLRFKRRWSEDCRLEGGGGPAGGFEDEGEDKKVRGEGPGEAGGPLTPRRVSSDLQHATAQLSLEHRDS
# Outline: as §1
# [3] = molecular target: T2, ETV3L (Homo sapiens, UniProt Q6ZN32 1-361)
# T2 sequence: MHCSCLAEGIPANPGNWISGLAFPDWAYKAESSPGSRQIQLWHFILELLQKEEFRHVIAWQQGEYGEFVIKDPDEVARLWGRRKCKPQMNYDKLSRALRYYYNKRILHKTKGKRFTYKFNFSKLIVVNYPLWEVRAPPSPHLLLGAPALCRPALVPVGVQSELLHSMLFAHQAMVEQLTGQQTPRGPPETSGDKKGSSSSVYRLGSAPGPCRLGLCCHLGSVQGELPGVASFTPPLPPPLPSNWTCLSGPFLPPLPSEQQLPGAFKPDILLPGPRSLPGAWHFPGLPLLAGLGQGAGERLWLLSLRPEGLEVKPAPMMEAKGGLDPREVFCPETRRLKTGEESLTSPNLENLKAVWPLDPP
# Outline: as §1
# [4] = molecular target: T3, ETS2 (Homo sapiens, UniProt P15036 1-469)
# T3 sequence: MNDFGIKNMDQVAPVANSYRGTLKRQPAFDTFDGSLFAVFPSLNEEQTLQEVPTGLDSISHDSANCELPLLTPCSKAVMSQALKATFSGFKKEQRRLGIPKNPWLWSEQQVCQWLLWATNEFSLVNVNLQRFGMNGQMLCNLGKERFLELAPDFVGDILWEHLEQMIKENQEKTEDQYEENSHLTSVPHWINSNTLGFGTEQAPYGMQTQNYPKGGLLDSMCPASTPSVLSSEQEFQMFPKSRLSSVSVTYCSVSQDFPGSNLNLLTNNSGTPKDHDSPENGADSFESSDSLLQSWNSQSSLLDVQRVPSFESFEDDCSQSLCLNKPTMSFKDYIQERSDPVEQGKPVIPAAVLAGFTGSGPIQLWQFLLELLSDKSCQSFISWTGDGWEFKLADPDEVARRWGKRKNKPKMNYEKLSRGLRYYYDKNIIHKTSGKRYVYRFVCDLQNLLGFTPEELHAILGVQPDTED
# Outline: as §1
# [5] = molecular target: T4, SPDEF (Homo sapiens, UniProt O95238 1-335)
# T4 sequence: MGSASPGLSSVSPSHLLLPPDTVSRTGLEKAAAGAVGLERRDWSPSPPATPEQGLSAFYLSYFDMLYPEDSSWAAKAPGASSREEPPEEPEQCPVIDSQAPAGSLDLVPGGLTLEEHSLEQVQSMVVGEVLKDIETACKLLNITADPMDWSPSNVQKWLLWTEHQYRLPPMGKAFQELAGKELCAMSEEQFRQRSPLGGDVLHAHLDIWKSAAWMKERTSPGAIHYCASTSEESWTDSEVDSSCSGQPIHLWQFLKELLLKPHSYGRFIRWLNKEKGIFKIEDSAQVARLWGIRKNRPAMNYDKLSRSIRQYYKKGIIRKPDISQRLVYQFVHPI
# Outline: as §1
# [6] = molecular target: T5, ETV7 (Homo sapiens, UniProt Q9Y603 1-341)
# T5 sequence: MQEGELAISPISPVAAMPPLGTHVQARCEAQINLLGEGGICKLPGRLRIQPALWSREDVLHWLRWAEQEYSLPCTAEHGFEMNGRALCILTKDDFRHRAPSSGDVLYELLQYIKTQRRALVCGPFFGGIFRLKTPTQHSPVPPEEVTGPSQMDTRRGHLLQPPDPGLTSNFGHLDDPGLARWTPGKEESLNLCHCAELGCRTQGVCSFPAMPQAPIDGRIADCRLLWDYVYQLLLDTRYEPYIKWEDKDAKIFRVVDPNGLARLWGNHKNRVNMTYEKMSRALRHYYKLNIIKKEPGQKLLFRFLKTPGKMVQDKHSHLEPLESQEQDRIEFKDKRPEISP
# Outline: as §1
# [7] = molecular target: T6, ELF5 (Homo sapiens, UniProt Q9UKW6-2 1-255)
# T6 sequence: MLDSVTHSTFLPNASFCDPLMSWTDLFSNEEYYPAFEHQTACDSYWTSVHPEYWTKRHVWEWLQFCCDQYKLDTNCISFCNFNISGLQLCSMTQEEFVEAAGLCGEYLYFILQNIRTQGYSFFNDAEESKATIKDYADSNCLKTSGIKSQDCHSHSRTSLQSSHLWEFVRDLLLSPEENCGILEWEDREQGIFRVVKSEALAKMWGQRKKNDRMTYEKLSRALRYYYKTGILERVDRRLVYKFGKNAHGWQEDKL
# Outline: as §1
# [8] = molecular target: T7, ETV3 (Homo sapiens, UniProt P41162-2 1-143)
# T7 sequence: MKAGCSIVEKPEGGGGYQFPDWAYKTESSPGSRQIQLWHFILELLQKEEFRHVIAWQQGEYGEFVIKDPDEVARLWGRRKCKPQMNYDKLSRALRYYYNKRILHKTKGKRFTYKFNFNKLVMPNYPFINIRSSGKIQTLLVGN
# Outline: as §1
# [9] = molecular target: ETV6 (Homo sapiens, UniProt P41212 1-452)
# Sequence of ETV6 (P41212 whole entry): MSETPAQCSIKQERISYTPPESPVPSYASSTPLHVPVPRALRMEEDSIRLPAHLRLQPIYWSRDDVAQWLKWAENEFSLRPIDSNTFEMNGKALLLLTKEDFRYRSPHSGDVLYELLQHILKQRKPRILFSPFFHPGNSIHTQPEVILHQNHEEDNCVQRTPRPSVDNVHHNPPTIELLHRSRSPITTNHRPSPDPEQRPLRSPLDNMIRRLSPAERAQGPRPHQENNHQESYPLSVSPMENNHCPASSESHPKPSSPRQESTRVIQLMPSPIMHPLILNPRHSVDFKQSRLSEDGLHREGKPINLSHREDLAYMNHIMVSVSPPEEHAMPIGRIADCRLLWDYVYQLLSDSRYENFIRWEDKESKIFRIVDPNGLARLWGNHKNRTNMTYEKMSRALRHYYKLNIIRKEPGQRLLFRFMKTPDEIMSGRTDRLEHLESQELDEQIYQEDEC
# Outline: as §1
sequence,measurement,setting,value
TGACCA,binding signal,[1],"1.21 fold enrichment (6-mer frequency, TF over GST control)"
same,binding signal,[2],"1.31 fold enrichment (6-mer frequency, TF over GST control)"
same,binding signal,[3],"1.32 fold enrichment (6-mer frequency, TF over GST control)"
same,binding signal,[4],"1.23 fold enrichment (6-mer frequency, TF over GST control)"
same,binding signal,[5],"1.24 fold enrichment (6-mer frequency, TF over GST control)"
same,binding signal,[6],"1.15 fold enrichment (6-mer frequency, TF over GST control)"
same,binding signal,[7],"1.16 fold enrichment (6-mer frequency, TF over GST control)"
same,binding signal,[8],"1.23 fold enrichment (6-mer frequency, TF over GST control)"
same,binding signal,[9],"1.27 fold enrichment (6-mer frequency, TF over GST control)"
